{"source": "PubChem BioAssay (EPA / NIEHS)", "note": "Records with an inconclusive call do not appear. Active and inactive are the calls of the source. How the source made its calls: active means hit-call score of the fitted dose curve at least 0.9, where 1 is the maximum; inconclusive means response in the unintended direction; inactive means score below 0.9.", "data": [{"target": "Estrogen receptor beta (Homo sapiens) (UniProt Q92731)", "sequence (Q92731 whole entry, looked up, the tested form may be a part)": "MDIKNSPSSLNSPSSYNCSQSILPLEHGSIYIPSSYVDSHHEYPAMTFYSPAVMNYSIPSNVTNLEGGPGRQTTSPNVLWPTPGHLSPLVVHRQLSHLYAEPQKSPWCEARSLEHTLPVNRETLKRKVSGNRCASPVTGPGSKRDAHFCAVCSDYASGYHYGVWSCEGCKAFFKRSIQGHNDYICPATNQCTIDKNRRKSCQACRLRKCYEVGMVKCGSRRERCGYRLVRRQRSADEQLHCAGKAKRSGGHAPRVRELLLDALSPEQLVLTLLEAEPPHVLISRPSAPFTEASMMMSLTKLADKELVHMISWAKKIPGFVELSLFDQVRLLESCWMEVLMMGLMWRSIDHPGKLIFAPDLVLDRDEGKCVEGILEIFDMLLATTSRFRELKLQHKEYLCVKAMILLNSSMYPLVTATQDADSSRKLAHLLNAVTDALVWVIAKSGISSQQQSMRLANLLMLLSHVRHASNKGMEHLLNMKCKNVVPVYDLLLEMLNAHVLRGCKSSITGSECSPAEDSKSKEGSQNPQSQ", "assay": "OT_ER_ERbERb_0480: Odyssey Thera (OT) 8-hour HEK293T Protein-Complementation Assay for Estrogen Receptor-beta/-beta Homodimer (AID 2283357)", "how_it_was_run": "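ER-beta LBD homodimer PCA stably expressed in HEK293T; 8 h compound exposure, then formaldehyde fixation and Draq5 staining. Gain in nuclear/cytoplasmic fluorescence intensity versus DMSO vehicle, read on laser scanning cytometer.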", "values": [{"compound": "CC(C)(O)c1coc(S(=O)(=O)NC(=O)Nc2c3c(cc4c2CCC4)CCC3)c1", "outcome": "inactive"}, {"compound": "CC(O)CN(CCN(CC(C)O)CC(C)O)CC(C)O", "note": "(stereo unspecified)", "outcome": "inactive"}, {"compound": "CCOCCOCCOCCO", "outcome": "inactive"}, {"compound": "O=C1CCC(N2C(=O)c3ccccc3C2=O)C(=O)N1", "note": "(stereo unspecified)", "outcome": "inactive"}, {"compound": "COc1ccc(/C=C/S(=O)(=O)NC(=O)c2ccc(C)cc2Cl)cc1", "outcome": "inactive"}, {"compound": "CC[C@H]1OC(=O)[C@H](C)[C@@H](O[C@H]2C[C@@](C)(OC)[C@@H](O)[C@H](C)O2)[C@H](C)[C@@H](O[C@@H]2O[C@H](C)C[C@H](N(C)C)[C@H]2O)[C@](C)(O)C[C@@H](C)C(=O)[C@H](C)[C@@H](O)[C@]1(C)O", "outcome": "inactive"}, {"compound": "COCCOCCOCCOC", "outcome": "inactive"}, {"compound": "CC(C)CC(C)(O)C#CC(C)(O)CC(C)C", "note": "(stereo unspecified)", "outcome": "inactive"}, {"compound": "CNCc1ccc(NC(=O)c2c[nH]c3c2C(=O)CCC3)cc1", "outcome": "inactive"}, {"compound": "Clc1nc(Cl)c(Cl)c(Cl)c1Cl", "outcome": "inactive"}, {"compound": "CC(C)CCCCCCOC(=O)c1ccc(C(=O)OCCCCCCC(C)C)c(C(=O)OCCCCCCC(C)C)c1", "outcome": "inactive"}, {"compound": "C1N2CN3CN1CN(C2)C3", "outcome": "inactive"}, {"compound": "CCOCCO", "outcome": "inactive"}, {"compound": "CN(C)c1ccc(Cc2ccc(N(C)C)cc2)cc1", "outcome": "inactive"}, {"compound": "O=C1CCCCCN1", "outcome": "inactive"}, {"compound": "CC(=O)OCCC(C)C", "outcome": "inactive"}, {"compound": "CCOC(=O)CC(CC(=O)OCC)(OC(C)=O)C(=O)OCC", "outcome": "inactive"}, {"compound": "COCCOc1cc2cc(C(=O)NC3CCN(C(C)C)CC3)n(CC(=O)Nc3ccc(Cl)cn3)c2cn1", "outcome": "inactive"}, {"compound": "CCN(C(=O)c1cc(C)cc(OC[C@H](C)Nc2ccncc2)c1)C(C)C", "outcome": "inactive"}, {"compound": "C1=CCCC=CCCC=CCC1", "outcome": "inactive"}, {"compound": "NC(=O)NO", "outcome": "inactive"}, {"compound": "O=C1OC(=O)C2C3C=CC(C3)C12", "note": "(stereo unspecified)", "outcome": "inactive"}, {"compound": "Cc1c(-c2cccnc2)c2ccccc2n1CCCCC(=O)O", "outcome": "inactive"}, {"compound": "On1ccccc1=S", "outcome": "inactive"}, {"compound": "CCOC(=O)c1ccc(C2CCC(NC[C@H](O)COc3ccc(O)c(NS(C)(=O)=O)c3)CC2)cc1", "note": "(stereo partly specified)", "outcome": "inactive"}]}, {"target": "human Peroxisome Proliferator-activated Receptor alpha (PPARa), PPARA (gene 5465) (UniProt Q07869)", "sequence (Q07869 whole entry, looked up)": "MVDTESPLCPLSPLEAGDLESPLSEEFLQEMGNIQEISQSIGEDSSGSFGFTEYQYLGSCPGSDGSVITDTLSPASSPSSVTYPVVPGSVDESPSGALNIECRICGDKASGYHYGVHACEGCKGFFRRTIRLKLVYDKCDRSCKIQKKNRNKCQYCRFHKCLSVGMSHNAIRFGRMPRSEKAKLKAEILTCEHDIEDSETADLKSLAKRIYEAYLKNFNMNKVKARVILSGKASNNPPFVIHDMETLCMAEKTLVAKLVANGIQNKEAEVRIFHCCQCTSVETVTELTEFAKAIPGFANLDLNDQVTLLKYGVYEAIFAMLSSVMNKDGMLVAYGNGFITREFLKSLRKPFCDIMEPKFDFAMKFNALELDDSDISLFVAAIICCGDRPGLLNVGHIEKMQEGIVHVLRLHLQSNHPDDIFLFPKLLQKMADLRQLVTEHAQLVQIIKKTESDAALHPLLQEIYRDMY", "assay": "NVS_NR_hPPARa: NovaScreen (NVS) Nuclear Receptor Binding Assay for human Peroxisome Proliferator-activated Receptor alpha (PPARa) (AID 2283359)", "how_it_was_run": "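Loss of TR-FRET binding signal relative to DMSO was measured 1 h after chemical addition to extracted receptor protein. Chemicals were first tested in duplicate at 25 uM, and actives were followed up in concentration series.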", "values": [{"compound": "CN(C)c1ccc(Cc2ccc(N(C)C)cc2)cc1", "outcome": "inactive"}, {"compound": "CCCCC(CC)COC(=O)c1ccc(C(=O)OCC(CC)CCCC)cc1", "note": "(stereo unspecified)", "AC50": "25 µM (active)"}, {"compound": "CCOC(=O)c1ccc(C2CCC(NC[C@H](O)COc3ccc(O)c(NS(C)(=O)=O)c3)CC2)cc1", "note": "(stereo partly specified)", "outcome": "inactive"}]}, {"target": "PGR (gene 5241) (UniProt P06401)", "sequence (P06401 whole entry, looked up)": "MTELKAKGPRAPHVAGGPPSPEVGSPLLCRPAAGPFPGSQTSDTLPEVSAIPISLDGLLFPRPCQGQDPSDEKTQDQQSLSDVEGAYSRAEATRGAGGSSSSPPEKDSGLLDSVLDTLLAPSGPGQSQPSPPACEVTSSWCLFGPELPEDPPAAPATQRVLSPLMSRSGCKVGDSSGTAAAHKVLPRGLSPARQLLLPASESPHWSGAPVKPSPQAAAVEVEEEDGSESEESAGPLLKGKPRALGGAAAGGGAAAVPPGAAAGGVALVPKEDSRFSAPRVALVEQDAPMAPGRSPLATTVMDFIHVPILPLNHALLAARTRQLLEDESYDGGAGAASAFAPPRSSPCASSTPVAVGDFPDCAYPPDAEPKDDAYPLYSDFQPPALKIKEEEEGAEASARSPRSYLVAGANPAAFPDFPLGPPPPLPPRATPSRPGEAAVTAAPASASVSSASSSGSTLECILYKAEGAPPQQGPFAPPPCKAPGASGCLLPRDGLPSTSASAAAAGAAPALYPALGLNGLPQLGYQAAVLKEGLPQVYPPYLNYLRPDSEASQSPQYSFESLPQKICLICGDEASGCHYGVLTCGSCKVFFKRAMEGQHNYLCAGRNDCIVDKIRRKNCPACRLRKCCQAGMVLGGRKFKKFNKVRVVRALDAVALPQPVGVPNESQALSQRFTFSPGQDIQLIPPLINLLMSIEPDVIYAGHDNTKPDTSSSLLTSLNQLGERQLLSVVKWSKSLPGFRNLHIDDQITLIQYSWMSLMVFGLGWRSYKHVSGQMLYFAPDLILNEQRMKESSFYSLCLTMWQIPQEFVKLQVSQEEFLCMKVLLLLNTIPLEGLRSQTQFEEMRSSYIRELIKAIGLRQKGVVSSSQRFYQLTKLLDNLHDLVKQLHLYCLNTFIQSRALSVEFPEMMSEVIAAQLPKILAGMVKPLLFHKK", "assay": "NVS_NR_hPR: NovaScreen (NVS) Nuclear Receptor Binding Assay for human Progestron Receptor (PR) (AID 2283360)", "how_it_was_run": "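Cell-free radioligand binding using receptor protein extracted from T47D cells, read by scintillation counting 18 hours after dosing. Loss of signal relative to DMSO baseline indicates displacement; primary screen single concentration 25 uM in duplicate, actives followed in concentration series.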", "values": [{"compound": "CC(C)(O)c1coc(S(=O)(=O)NC(=O)Nc2c3c(cc4c2CCC4)CCC3)c1", "outcome": "inactive"}, {"compound": "CNCc1ccc(NC(=O)c2c[nH]c3c2C(=O)CCC3)cc1", "outcome": "inactive"}, {"compound": "C1N2CN3CN1CN(C2)C3", "outcome": "inactive"}, {"compound": "CC(=O)OCCC(C)C", "outcome": "inactive"}, {"compound": "Cc1c(-c2cccnc2)c2ccccc2n1CCCCC(=O)O", "outcome": "inactive"}]}, {"target": "Retinoic acid receptor alpha (Homo sapiens) (UniProt P10276)", "sequence (P10276 whole entry, looked up)": "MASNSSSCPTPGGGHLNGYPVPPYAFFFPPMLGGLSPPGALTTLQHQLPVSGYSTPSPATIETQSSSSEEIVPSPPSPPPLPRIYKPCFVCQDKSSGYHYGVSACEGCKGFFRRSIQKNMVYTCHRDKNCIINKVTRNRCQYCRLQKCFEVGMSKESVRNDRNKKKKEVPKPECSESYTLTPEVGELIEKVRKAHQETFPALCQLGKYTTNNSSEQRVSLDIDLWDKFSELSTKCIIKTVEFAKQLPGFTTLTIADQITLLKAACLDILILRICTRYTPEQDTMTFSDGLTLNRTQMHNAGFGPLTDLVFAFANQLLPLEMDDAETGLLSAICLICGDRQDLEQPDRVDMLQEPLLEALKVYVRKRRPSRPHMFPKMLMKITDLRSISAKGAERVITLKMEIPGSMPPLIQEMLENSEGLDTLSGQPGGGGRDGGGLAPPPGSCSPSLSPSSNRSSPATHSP", "assay": "NVS_NR_hRARa_Agonist: NovaScreen (NVS) Nuclear Receptor Binding Assay for human Retinoic Acid Alpha Receptor Agonism (RAR) (AID 2283361)", "how_it_was_run": "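Agonist-mode TR-FRET binding format using extracted protein, measured at 2 h post-dosing. Initial duplicate single-point screen at 25 uM preceded concentration series for actives; activity was normalized to DMSO baseline.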", "values": [{"compound": "Clc1nc(Cl)c(Cl)c(Cl)c1Cl", "outcome": "inactive"}, {"compound": "Cn1c(=O)c2c(ncn2C)n(C)c1=O", "outcome": "inactive"}, {"compound": "CC(C)CCCCCCCOC(=O)CCCCC(=O)OCCCCCCCC(C)C", "outcome": "inactive"}]}]}
